USP2a block = USP2a (human) protease inhibition | O75604 | USP2 core, Ub-CHOP2 coupled fluorogenic reporter, 485/531 | Potency, µM (series often up to 38.3 µM), without a hit: at the highest dose activity change, negative = inhibition, most hits filed as inhibitors | 0.01% of 330,000 active;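 also: potency is read from the fitted curve at half-maximal effect; plate controls were DMSO wells for no effect and full inhibition by NEM control for full effect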
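Deubiquitinase activity read as fluorescence (485/531 nm) after Ub-CHOP2 cleavage activates the enterokinase reporter on its substrate; USP2 core 10nM, Ub-CHOP2 and substrate 25nM each, 30min compound preincubation then 60min RT; data normalized to NEM, curves fitted.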
USP1-UAF1 inh = USP1/UAF1 (human) deubiquitinase inhibition | O94782 | recombinant USP1/UAF1, Ub-Rhodamine cleavage fluorescence | Potency, µM (doses to about 57.1 µM), inactives show top-dose activity change, negative = inhibition, usual class: inhibitors | 0.23% of 390,000 active; also: potency is read from the fitted curve at half-maximal effect; nearly all actives have a fitted effect of over 60% in size
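Step one: compound is pinned into 1nM USP1/UAF1 in HEPES pH 7.8 buffer with TCEP. Step two: 15 min room-temperature incubation. Step three: Ub-Rho (150nM final) starts cleavage, tracked by fluorescence over six one-minute reads.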
PI4K2A inh = inhibitors of human PI4K2A; Q9BTU6; purified PI4K2A, ADP-Glo luminescence, 1 h; hits give low values; activity change, negative = inhibition, % at 76.9 µM; 0.13% of 420,000 active; AID 1346378; in the data active = activity change below about -50%; inconclusive = mostly about -30% to -49%;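 also: -100% = wells without enzyme as full effect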
Target sequence (Q9BTU6 whole entry, looked up): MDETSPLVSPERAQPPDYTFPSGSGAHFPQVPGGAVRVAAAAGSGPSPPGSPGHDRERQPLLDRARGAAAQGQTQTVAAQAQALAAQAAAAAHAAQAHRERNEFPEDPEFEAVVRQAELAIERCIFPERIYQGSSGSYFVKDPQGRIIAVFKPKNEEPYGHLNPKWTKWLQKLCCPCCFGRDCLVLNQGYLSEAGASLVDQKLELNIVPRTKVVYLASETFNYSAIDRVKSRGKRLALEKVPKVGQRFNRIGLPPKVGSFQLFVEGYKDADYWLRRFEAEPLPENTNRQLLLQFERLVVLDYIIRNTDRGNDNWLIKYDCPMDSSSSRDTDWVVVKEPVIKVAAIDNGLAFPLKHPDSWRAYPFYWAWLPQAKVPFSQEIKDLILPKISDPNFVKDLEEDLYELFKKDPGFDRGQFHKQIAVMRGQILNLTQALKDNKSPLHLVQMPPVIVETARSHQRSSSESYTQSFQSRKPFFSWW
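ADP-Glo luminescence measured ADP generated by PI4K2A enzyme (4 ug/mL before mixing) with 1.2 mM PI substrate (pre-mix) and 300 microM ATP (pre-mix). Tris pH7.5 buffer with MgCl2, Triton X-100; 1 h reaction at ambient temperature.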
Eya2 inh = Eya2 (human) phosphatase inhibition | recombinant Eya2, OMFP fluorescence dephosphorylation (OMFP is methylfluorescein phosphate) | Potency, µM (top dose mostly 76.9 µM), for the others: top-dose activity, negative = inhibition, most hits filed as inhibitors | 0.006% of 330,000 active; also: potency is read from the fitted curve at half-maximal effect
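Eya2 (0.2 uM) preincubated 10 min at ambient with compound, then OMFP substrate added at 50 uM; 10 min reaction in 50 mM HEPES pH 7.5, 50 mM NaCl, 5 uM MgCl2, 0.05% BSA, 1 mM DTT. Fluorescence read at Ex 485/Em 525 nm.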
GALK inh = galactokinase (human) inhibition | P51570 | Purified GALK, Kinase-Glo residual ATP luminescence | Potency, µM (doses to about 57.5 µM), for inactives: at the highest dose activity change, negative = inhibition, usual class: inhibitors | 0.007% of 270,000 active; also: potency is read from the fitted curve at half-maximal effect
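The enzyme phosphorylates galactose (100 uM) using ATP (35 uM); inhibition is detected as higher residual ATP, quantified by bioluminescence after 1 h reaction at room temperature, pH 8.0.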
FBPA coupling cs = coupling enzyme interference in Giardia aldolase counter-screen. activity change, negative = inhibition, % at 58.2 µM, hits read low. coupling enzyme system counterscreen, AmpLite Red fluorescence. 0.67% of 290,000 active; in the data active = activity change below about -30%
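Activity here indicates interference with the coupling reaction, not aldolase inhibition. Compounds at 57.5 uM final met coupling enzymes for 10 min at RT; substrate and AmpLite Red detection followed, with a 525/598 nm fluorescence read after 20 min.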
Starred values were filed as active, the others as inactive; [ ] = remark or other dose. An excerpt weighted towards active compounds, which were near 0.71% of everything screened. Unless noted, calls follow the shape of the dose curve; as a rule, active = well fitted curve in the direction sought with a large enough effect; inconclusive = small, poorly fitted or top-dose-only effect, or another doubt; inactive = no such curve, though single readings can be large; an effect the other way counts as inactive or inconclusive. Unless noted, % is scaled to controls: 0 for no effect and ±100 for the full control effect.

`CC(=O)c1ccc(N2C(=O)C3C(C2=O)C(C(=O)c2ccc(Cl)cc2)N2CCCC32)cc1` (centres undefined) gave USP2a block 5.9%, USP1-UAF1 inh 17.8µM*, PI4K2A inh -7.9, Eya2 inh 13.4%, GALK inh -2.8% and FBPA coupling cs 0.2.
For Cc1cc(C)c(S(=O)(=O)Nc2ccc[nH]c2=O)c(C)c1 the results were USP2a block -1.2%, USP1-UAF1 inh -19.7%, PI4K2A inh 7.4, Eya2 inh -32.6%, GALK inh 0.6% and FBPA coupling cs -71.7*.
`COc1ccc(OC)c(C2CC(=O)N3CN(c4ccccc4F)CSC3=C2C#N)c1` (centres undefined) gave USP2a block -0.7%, USP1-UAF1 inh -23.7%, PI4K2A inh -9.8, Eya2 inh 0.1%, GALK inh 1.8% and FBPA coupling cs -83.9*.
Screening COc1cc(-c2oc3cc(O)cc(O)c3c(=O)c2O[C@@H]2O[C@H](CO)[C@@H](O)[C@H](O)[C@H]2O)cc(OC)c1O returned FBPA coupling cs -2.6.
CCN(CC)C(=O)c1ccc2c(c1[N+](=O)[O-])C(=O)c1ccccc1C2=O was read as USP2a block 6.6%, Eya2 inh 0.5%, GALK inh 0.0% and FBPA coupling cs -41.9*.
For CC(=O)NC1N=C(C)N(c2ccccc2)C1=O (centres undefined) the results were USP2a block -2.7%, USP1-UAF1 inh -8.2%, PI4K2A inh inconclusive, Eya2 inh -18.2%, GALK inh 0.7% and FBPA coupling cs -77.8*.
`CCOC(=O)Cc1csc(NC(=O)c2cccs2)n1` gave USP2a block -2.3%, USP1-UAF1 inh -20.0%, PI4K2A inh -83.8*, Eya2 inh -7.3%, GALK inh -0.9% and FBPA coupling cs -0.3.
O=C(CCOCCOCCOCCOCCC(=O)Nc1c(I)cc(I)c(C(=O)O)c1I)Nc1c(I)cc(I)c(C(=O)O)c1I was read as PI4K2A inh -5.8.
CCOc1ccc(N)cc1OC was read as USP2a block 4.1%, USP1-UAF1 inh -20.2%, PI4K2A inh -6.0, Eya2 inh -1.4%, GALK inh 11.3% and FBPA coupling cs -33.1*.
For O=C(O)CCCNc1cc(N2CCC3(CC2)OCCO3)c2noc3c2c1C(=O)c1ccccc1-3 the results were USP2a block inconclusive, Eya2 inh inconclusive, GALK inh 0.4% and FBPA coupling cs -39.1*.
For COC1=CC(=O)C=C(OC)C1=O the results were USP1-UAF1 inh -7.4%, PI4K2A inh -6.8 and FBPA coupling cs -81.3*.
For O=C1C2=CC[C@H]3C(=O)N(c4cccc(Oc5ccccc5)c4)C(=O)[C@@H]3[C@@H]2[C@H](O)[C@@H]2O[C@H]12 the results were FBPA coupling cs 1.2.
`O=C(NC(=S)NC1CCS(=O)(=O)C1)c1ccccc1` (centres undefined) gave USP2a block -1.0%, USP1-UAF1 inh -18.6%, PI4K2A inh -1.7, Eya2 inh 0.6% and GALK inh -6.6%.
`C[C@@H](O[C@H]1OCCN(Cc2n[nH]c(=O)[nH]2)[C@H]1c1ccc(F)cc1)c1cc(C(F)(F)F)cc(C(F)(F)F)c1` gave PI4K2A inh -3.9.
NC(=O)C1(N2CCCCC2)CCN(CCCN2c3ccccc3CCc3ccc(Cl)cc32)CC1 was read as PI4K2A inh 3.0.
For CO[C@H]1COC(=O)C/C=C\[C@H](C)[C@@H](OC)COC(=O)[C@H](C)COC(=O)C/C=C\[C@@H]1C the results were FBPA coupling cs 2.7.
COc1cc(OC)c(OC)cc1/C=C1\CC(C)C/C(=C\c2cc(OC)c(OC)cc2OC)C1=O (centres undefined) was read as USP2a block 1.8%, USP1-UAF1 inh 35.5µM*, PI4K2A inh 0.5, Eya2 inh 10.4%, GALK inh -2.6% and FBPA coupling cs -1.7.
`Oc1c(Br)cc(Br)cc1CNc1ccc(F)cc1` gave USP2a block 0.9%, USP1-UAF1 inh -32.1%, PI4K2A inh 1.6, Eya2 inh 5.5%, GALK inh -3.6% and FBPA coupling cs -33.1*.
For NCCNCCN the results were FBPA coupling cs -43.6*.
For COc1ccccc1/C=N/NC(=O)CC(=O)NCc1ccccc1 the results were USP2a block 4.1%, USP1-UAF1 inh -21.0%, PI4K2A inh 0.3, Eya2 inh -7.9%, GALK inh 0.6% and FBPA coupling cs -53.6*.
Screening CCCC(=O)O[C@]1(C(=O)CC)CC[C@H]2[C@@H]3CCC4=CC(=O)CC[C@]4(C)[C@H]3[C@@H](O)C[C@@]21C returned PI4K2A inh -0.8.
`COc1cccc(C2CC(=O)N3CN(c4ccccc4F)CSC3=C2C#N)c1` (centres undefined) gave USP2a block 2.3%, USP1-UAF1 inh -21.8%, PI4K2A inh 1.1, Eya2 inh -16.6%, GALK inh 1.1% and FBPA coupling cs -9.7.
`O=C(O)c1ccc(NC2=C/C(=N/S(=O)(=O)c3ccccc3)c3ccccc3C2=O)cc1` gave USP2a block 3.7%, USP1-UAF1 inh 2.82µM*, PI4K2A inh inconclusive, Eya2 inh -7.8%, GALK inh inconclusive and FBPA coupling cs -46.7*.
Screening COc1cc(C=C2CCC/C(=C\c3ccc(O)c(OC)c3)C2=O)ccc1O returned PI4K2A inh 1.6.
Screening CC(=O)OC[C@H]1O[C@@H](O/N=C(\C)CCC(=O)OC[C@@H]2O[C@H](C#Cc3ccccc3)C=C[C@@H]2Oc2ccc(C)cc2)[C@H](OC(C)=O)[C@@H](OC(C)=O)[C@H]1OC(C)=O returned FBPA coupling cs 0.7.
For CC1(C)Cc2ccccc2C(Nn2cnnc2)=N1 the results were USP2a block 4.6%, USP1-UAF1 inh -0.5%, PI4K2A inh -0.3, Eya2 inh 17.0%[15.4 µM], GALK inh 2.4% and FBPA coupling cs 0.6.
Screening COc1ccccc1NC(=O)C1=C(C)NC(=O)NC1c1ccccc1[N+](=O)[O-] (centres undefined) returned USP2a block 4.8%, USP1-UAF1 inh 4.7%, PI4K2A inh 2.1, Eya2 inh 0.8%, GALK inh 9.0% and FBPA coupling cs -40.8*.
